The list is not random: actives were taken first. Their share in the collection is about 19%.
Lassa entry inh – blocks Lassa virus binding to or entry into cells; Potency, µM (top dose mostly 37.9 µM), without a hit: at the highest dose activity change, negative = inhibition, most hits filed as inhibitors; 300,000 tested, 1.2% active; Lassa virus pseudotype entry inhibition, cell reporter; calls by dose curve; tested in HEK293 cells; further: potency means the concentration at half of the fitted maximal effect; on the % scale 0 is the no-effect control and ±100 the full control effect; nearly all actives have a fitted effect of over 50% in size
CHX counter – affects cycloheximide protein synthesis inhibition readout, counter-screen; cell reporter, cycloheximide protein synthesis inhibition counterscreen; 300,000 tested, 12% active; max response, %; AID 2314; in the data active means max response mostly above about 13%, no sharp cut-off; inactive means mostly below about 14%; further: read at 38.3 µM for the half of the compounds with a filed dose; 0% is about no effect
Pf growth 48h – inhibits P. falciparum growth in the first generation, 48 h | 310,000 tested, 5.9% active | P. falciparum luciferase growth in erythrocytes, 48 h | Potency, µM (doses to about 28.7 µM), inactives show top-dose activity change, negative = inhibition, actives largely listed as inhibitors | AID 504832; further: potency means the concentration at half of the fitted maximal effect; on the % scale 0 is the no-effect control and ±100 the full control effect
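Erythrocytes infected with P. falciparum carrying an integrated firefly luciferase reporter (2% hematocrit, 0.1% parasitemia final) were exposed to compounds in RPMI 1640 with 0.5% Albumax at 37 C, 5% CO2. Growth inhibition was scored as reduced luminescence.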
Shiga inhibitor – Shiga toxin inhibition. Vero cells, Shiga toxin protein synthesis inhibition reporter. inhibition, % at 38.7 µM. 290,000 tested, 9.2% active. AID 2315; in the data active means inhibition mostly above about 28%, no sharp cut-off; inactive means mostly below about 43%; further: 0% is about no effect
Pf growth 96h – P. falciparum growth inhibition at 96 hour, primary screen for plastid delayed-death inhibitors. P. falciparum luciferase reporter growth, 96 h. Potency, µM (series often up to 28.7 µM), for inactives: at the highest dose activity change, negative = inhibition, usual class: inhibitors. 320,000 tested, 6.9% active; further: potency means the concentration at half of the fitted maximal effect; on the % scale 0 is the no-effect control and ±100 the full control effect
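P. falciparum expressing integrated firefly luciferase grown in erythrocytes (2% hematocrit, 0.05% parasitemia final) with compounds for 96 hours at 37 C, 5% CO2. Growth inhibition read as loss of luminescence after adding luciferase detection reagent.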
MARV entry inh – blocks Marburg virus binding to or entry into cells; 300,000 tested, 1.8% active; Potency, µM (titrated, usually from 37.8 µM), without a hit: at the top dose activity change, negative = inhibition, actives largely listed as inhibitors; AID 540276; Marburg virus pseudotyped entry inhibition, cell reporter; calls by dose curve; tested in HEK293 cells; further: potency means the concentration at half of the fitted maximal effect; on the % scale 0 is the no-effect control and ±100 the full control effect
Numbers without * were called inactive; i = inactive; ? = inconclusive; . = no result given; [ ] = dose if it differs, or a comment. Unless noted, the call rests on the fitted dose curve; in most records, active means well fitted inhibition curve with a large enough effect; inconclusive means small, poorly fitted or top-dose-only effect, or another doubt; inactive means no such curve, though single readings can be large or run the other way.

SMILES | Lassa entry inh | CHX counter | Pf growth 48h | Shiga inhibitor | Pf growth 96h | MARV entry inh
Cc1cc(C(=O)N2CCCC(N3CCN(c4cccc(Cl)c4)CC3)C2)nn1C (centres undefined) | 8% | 19* | 56% | 66 | -15% | 17%
CC(C)Oc1cccc(C(=O)C2CCCN(C(=O)c3cc(C4CC4)[nH]n3)C2)c1 (centres undefined) | . | 1 | ? | 1 | ? | .
COc1cc(C(=O)Nc2nnc(SCC(=O)NCC3CCCO3)s2)cc(OC)c1OC (centres undefined) | -1% | 2 | -11% | 24 | ? | -15%
CCCc1nnc(SCC(=O)N(CC)CC)n1CC1CCCO1 (centres undefined) | 12%[46.1 µM] | 8 | 9% | -11 | ? | ?
COc1ccc(CC(=O)Nc2ccc(/C(C)=N\NC(=O)c3ccc(Br)o3)cc2)cc1 | -27% | 42* | -26% | 44* | ? | 24%
COc1ccc(-c2nc(CN(CC3CCC(=O)N3)C(C)C)c(C)o2)c(C)c1C (centres undefined) | ? | 25* | 0% | 87* | 32% | -11%[46.1 µM]
CC1=NOC(=O)/C1=C\c1ccc(-c2ccc(Cl)c(C(=O)O)c2)o1 | 0% | 9 | 3% | -6 | ? | -15%
O=C(CN(C(=O)c1ccccc1)N1C(=O)CCC1=O)c1cccs1 | 4% | -3 | -12% | -4 | ? | 4%
Cc1ccc(C)c(-c2nc3ccc(N)cc3[nH]2)c1 | -2% | 14* | ? | 33 | -2% | ?
Cc1sc(N2CCN(S(=O)(=O)c3ccc4c(c3)NC(=O)CO4)CC2)nc1-c1ccccc1 | ? | -9 | ? | -4 | 9.3µM* | ?
COc1ccccc1CC(=O)O/N=C(\N)Cc1cccc2ccccc12 | ? | -4 | 5.9µM* | -8 | ? | ?
O=C(NCC1CCCN(C(=O)c2cscn2)C1)c1ccccc1Cl (centres undefined) | 10%[46.1 µM] | 25* | -5% | 30* | -18% | 5%[46.1 µM]
CNC(C)C#Cc1ccc2c(=O)c3c(OC)cccc3oc2c1 (centres undefined) | . | 37* | ? | 46* | ? | .
Cc1cc(C(=O)O)oc(=O)c1 | ? | -2 | 22% | -8 | 11% | -11%[46.1 µM]
CC(C)CCSc1nc2c(c(=O)[nH]c(=O)n2C)n1CCCc1ccccc1 | 17% | 5 | 0% | 22 | 5.9µM* | -23%
N/C(=N\NC(=O)Nc1ccc(Cl)cc1)c1ccccn1 | 11% | 39* | 140% | 88* | 203% | 26%
O=C(Nc1nnc(SCCN2CCOCC2)s1)C1CC(=O)N(c2ccccc2)C1 (centres undefined) | 1% | 1 | -23% | -2 | ? | 31%
CN1CCN(c2c(F)cc3c(=O)c(C(=O)O)cn(CCF)c3c2F)CC1 | . | 12 | 0% | 14 | -4% | .
COc1ccccc1NC(=O)C(C)NC(c1ccccc1)c1ccccc1 (centres undefined) | -10% | -3 | 13µM* | -5 | 8.3µM* | -10%
CC(C)(C)OC(=O)NCCc1nnc(S(=O)(=O)Cc2ccc(Cl)cc2Cl)o1 | -19% | 19* | -13% | -4 | 8% | ?
Cc1ccc([C@H]2C[C@@H](n3cc(COC(=O)c4ccccc4)nn3)[C@H](O)CN2C(=O)C2CCCCC2)cc1 | -40%[46.1 µM] | . | . | . | . | .
CCOc1ccc(NC(=O)CN(C)C(=O)C2CC(=O)N(CCc3ccccc3)C2)cc1OCC (centres undefined) | 7% | . | -9% | . | -13% | -3%
Cc1ccc(Cl)cc1N1CCN(C(=O)CSc2nnc3n2C(C)(C)Cc2ccccc2-3)CC1 | ? | -3 | ? | -4 | ? | 12µM*
COC(=O)c1c(NC(C)=O)c2c3c(sc2n1Cc1cc(C)ccc1C)CCCC3 | 12%[46.1 µM] | . | . | . | . | .
CCCN1CCN(CCCNC(=O)c2cc3c(Cl)nc4ccccc4c3s2)CC1 | 3%[46.1 µM] | . | . | . | . | ?
SMILES | Lassa entry inh | CHX counter | Pf growth 48h | Shiga inhibitor | Pf growth 96h | MARV entry inh
O=C(NC(=O)c1ccccc1)Nc1ccc(-c2cnco2)cc1 | -1% | 32* | 76% | 63* | 84% | ?
Cc1cc(C)c2cc(C)c(SCC(=O)NCc3ccco3)nc2c1 | . | -2 | -15% | -6 | 22% | .
COc1cc(NC(=O)CCN2CCN(c3ccccc3)CC2)cc(OC)c1 | -23%[46.1 µM] | . | . | . | . | .
Cc1cc([N+](=O)[O-])ccc1NC(=O)Nc1ccc(F)cc1F | ? | -1 | ? | -12 | 1% | ?
CS(=O)(=O)N1CCN(c2nc3ccccc3s2)CC1 | ? | 12* | 48% | 11 | -8% | ?
Cc1ccc(Cn2c(=N)c(C(=O)NCc3ccco3)cc3c(=O)n4ccccc4nc32)cc1 | ? | -1 | 4.1µM* | 1 | 0% | 13µM*
CCc1cccc(NC(=O)COc2ccccc2)c1 | -9% | 35 | 21% | 49 | . | 2%[46.1 µM]
CCCCOC(=O)Nc1ccc(N2CCOCC2)cc1 | 12% | 29* | 394% | 80* | 33% | ?
CC(Sc1nnc2ccccn12)C(=O)Nc1ncc(Cl)cc1Cl (centres undefined) | 2% | 26 | 31% | 18 | 76% | 13%[46.1 µM]
N=C1SCC(=O)N1c1ccccc1Cl | -3%[46.1 µM] | -1 | -8% | -9 | 11% | -9%[46.1 µM]
COc1ccc(OC)c(NC(=O)Cn2c(C)nc3ccccc3c2=O)c1 | -12% | 32* | -15% | 82* | 1% | -21%[46.1 µM]
O=C(NCc1ccccn1)c1cc(-c2ccc(-c3ccccc3)cc2)nc2ccccc12 | . | 20* | ? | 128* | ? | 0%
CCCCCN1CN(S(=O)(=O)c2cccs2)c2nc3ccccc3nc21 | 6% | 16* | ? | 28 | ? | 0%
COCCNc1ncnc2c1[nH]c1ccccc12 | -5% | 6 | -1% | 9 | -3% | -12%
Cc1nnc(SCc2nnc(-c3ccccc3Br)o2)n1-c1ccccc1 | 0% | 1 | 10µM* | 19 | ? | 6%
Cc1nc2sccn2c1-c1nc(-c2cc3ccccc3o2)cs1 | 12% | -1 | . | -27 | 317% | ?
Cc1ccc(S(=O)(=O)N(CC(=O)Nc2cc(C)ccc2C)C(=O)N2CCN(C)CC2)cc1 | 8% | . | ? | . | ? | 12%
COC/C=C/C1=CC2=CC(=O)C(C)(OC(=O)c3cnc4ccccc4n3)C(=O)C2=CN1CCCOC(C)C (centres undefined) | . | -3 | ? | -5 | ? | .
Cn1c(C(=O)NCCc2c[nH]c3ccccc23)cc2sccc21 | . | 82* | . | 89* | 33% | .
COc1cccc(N2CCN(Cc3ccco3)CC2)c1 | 3% | 6 | -15% | 12 | -27% | 16%
O=C(O)C1CC(O)CN1c1nc(Cl)ccc1[N+](=O)[O-] (centres undefined) | 16%[46.1 µM] | -2 | 2% | -6 | 16% | 1%[46.1 µM]
O=C(c1cc(-c2cccc(Cl)c2)on1)N1CCOCC1 | ? | 25* | 129% | 137* | 20% | ?
Cc1nnc(SCC(=O)N2CC(C)OC(C)C2)n1-c1ccccc1 (centres undefined) | -12% | -3 | 0% | -5 | -5% | 5%[46.1 µM]
